# Shown are actives, neighbours in structure and some others; about 6.6% of the full set was active somewhere.
# MCF10A rerep = induces DNA re-replication in MCF 10a normal breast cells; MCF 10A DNA re-replication, Hoechst nuclear intensity, 48 h; Potency, µM (series often up to 46.1 µM), inactives show top-dose activity, positive = re-replication, usual class: activators; 2.9% of 350,000 active; further: % of control where 0% means no effect; nearly all actives have a fitted effect of over 50% in size
# SW480 rereplic = induces DNA re-replication in SW480 colon adenocarcinoma cells | Potency, µM (titrated, usually from 46.1 µM), for the others: at the top dose re-replication activation, hits mostly activators | 1.8% of 340,000 active | AID 624297 | SW480 DNA re-replication, Hoechst DNA content imaging, 48 h; further: % of control where 0% means no effect; nearly all actives have a fitted effect of over 55% in size
#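 Per well, 250 cells were exposed to pinned compound for 48 hr. Nuclear DNA was visualised with Hoechst (40 min, 37 C) and total object intensity recorded by fluorescence scanning.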
# PTAP TSG101 blk = blocks PTAP/TSG101 interaction to inhibit HIV-1 budding. Potency, µM (titrated, usually from 115 µM), for inactives: at the top dose activity change, negative = inhibition, most hits filed as inhibitors. Q99816. 340,000 tested, under 10 active. Fluorescence polarization, FITC-PTAP peptide / Tsg101 binding; active means well fitted inhibition curve with a large enough effect in the main read-out, with a control signal flat, not every such curve was filed as active; inconclusive means small, poorly fitted or top-dose-only effect, or effect the other way, or a change in a side signal; inactive means no such curve, though single readings can be large or run the other way; further: % of control where 0% means no effect
# Target sequence (Q99816 whole entry, looked up): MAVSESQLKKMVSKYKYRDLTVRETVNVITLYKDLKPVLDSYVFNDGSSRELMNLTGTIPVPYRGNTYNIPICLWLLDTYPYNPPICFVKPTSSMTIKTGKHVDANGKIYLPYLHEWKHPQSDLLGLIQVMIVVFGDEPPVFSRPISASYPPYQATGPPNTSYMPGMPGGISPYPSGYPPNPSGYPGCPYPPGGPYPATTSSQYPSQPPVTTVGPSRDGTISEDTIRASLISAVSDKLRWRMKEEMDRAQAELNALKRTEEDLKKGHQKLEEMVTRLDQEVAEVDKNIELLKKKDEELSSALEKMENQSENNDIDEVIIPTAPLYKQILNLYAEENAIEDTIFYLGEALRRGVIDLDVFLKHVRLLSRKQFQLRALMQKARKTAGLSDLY
#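 Fluorescence polarization binding of Tsg101 binding domain (10 uM final) to FITC-labeled PTAP peptide (50 nM final) in HEPES pH 7.5 buffer with NaCl, Tween 20, EDTA, TCEP. Compounds added before peptide; binding 20 min at RT.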
# RGS4 inhibitor = inhibitors of human regulator of G protein signaling 4. P49798. Transcreener GDP fluorescence polarization, RGS4-accelerated GTP hydrolysis. Potency, µM (titrated, usually from 114 µM), inactives show top-dose activity change, negative = inhibition, most hits filed as inhibitors. 0.039% of 390,000 active. AID 504845; further: on the % scale 0 is the no-effect control and ±100 the full control effect; nearly all actives have a fitted effect of over 75% in size
# Target sequence (P49798 whole entry, looked up): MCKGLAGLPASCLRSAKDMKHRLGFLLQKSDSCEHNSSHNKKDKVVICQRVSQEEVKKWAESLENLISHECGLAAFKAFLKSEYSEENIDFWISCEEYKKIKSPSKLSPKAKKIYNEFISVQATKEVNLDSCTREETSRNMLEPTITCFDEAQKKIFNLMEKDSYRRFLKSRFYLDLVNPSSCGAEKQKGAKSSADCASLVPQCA
#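 MLSMR compounds (23 nl, pin-transferred) preincubated 10 min at room temperature with a 500nM (2x) first reagent, then RGS4 at 900nM (2x) plus Transcreener GDP mix added; fluorescence polarization (620/688 nm) read before and after 90 min at 30 °C.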
# KB-3-1 tox = kills parental KB-3-1 adenocarcinoma cells; KB-3-1 viability, CellTiter-Glo ATP luminescence, 72 h; Potency, µM (highest dose often 46.1 µM), hits mostly cytotoxic; 1.4% of 400,000 active; AID 1347075; further: on the % scale 0 is the no-effect control and ±100 the full control effect; nearly all actives have a fitted effect of over 60% in size
#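 Cytotoxicity measured as CellTiter-Glo luminescence after 72 h at 37 C. Compound titrations were pinned onto drug-naive KB-3-1 parental adenocarcinoma cells grown in DMEM with 10% FBS, and normalized data fitted to concentration-response curves.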
# KB-V1 cytotox = kills drug-selected multidrug resistant KB-V1 cells. KB-V1 MDR cells viability, CellTiter-Glo, 72 h. Potency, µM (doses to about 46.1 µM), hits mostly cytotoxic. 3.4% of 400,000 active. AID 1347076; further: on the % scale 0 is the no-effect control and ±100 the full control effect; nearly all actives have a fitted effect of over 60% in size
#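 Cytotoxicity toward P-gp-expressing KB-V1 cells was determined as loss of CellTiter-Glo luminescence after 72 h at 37 degrees C. Compounds were tested in quantitative HTS format across a concentration range, with curves fitted to normalized data.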
# * marks the source's active call; other numbers are inactive results; i = inactive; ? = inconclusive; / = no result shown; [ ] = remark or other dose. Unless noted, the call rests on the fitted dose curve; in most records, active means well fitted curve in the direction sought with a large enough effect; inconclusive means small, poorly fitted or top-dose-only effect, or another doubt; inactive means no such curve, though single readings can be large; an effect the other way counts as inactive or inconclusive. Potency means the concentration at half of the fitted maximal effect.
SMILES,MCF10A rerep,SW480 rereplic,PTAP TSG101 blk,RGS4 inhibitor,KB-3-1 tox,KB-V1 cytotox
COc1ccc(-c2cccc(NS(=O)(=O)c3ccc(C)s3)c2)nn1,/,/,/,-16%,i,i
O=C(Nc1ncc(Cc2ccc(Cl)cc2Cl)s1)c1ccc([N+](=O)[O-])cc1,2%,-119%,-2%,-26%,5.8µM*,?
CC(=O)c1cn(CCOc2cc(C)ccc2C)c2ccccc12,-4%,4%,2%,-8%,?,2.1µM*
COc1ccc(C2CC(O)(c3ccccc3)Oc3c(C)ccc(C(C)C)c32)cc1 (stereo unspecified),/,/,/,1%,/,/
CCN(C(=O)Cn1c(C(=O)OC)cc2sc(Cl)cc21)c1cccc(C)c1,/,/,/,0%,i,i
CN1CCN(S(=O)(=O)c2cccc(C(=O)Nc3nc(-c4ccccc4)cs3)c2)CC1,?,5%,-2%,-48%,?,3.3µM*
COc1cccc(CNCc2ccco2)c1O,-12%,5%,1%,-15%,i,i
COC(=O)c1ccc(NC(=O)CC2C(=O)N(c3ccc(Cl)cc3)C(=O)N2Cc2ccco2)cc1 (stereo unspecified),/,/,/,3%,/,/
O=C(/C=C/c1cc(Br)ccc1O)c1ccco1,?,?,-7%,11%[11.4 µM],?,16µM*
CCOc1nc(C#N)nc(N2CCOCC2)n1,/,/,/,-2%,i,i
COc1cc2c(cc1OC)C(C)N(C(=O)Nc1cc(C)cc(C)c1)CC2 (stereo unspecified),3.7µM*,?,1%,-10%,?,6.5µM*
COc1ccccc1C(=O)Nc1ccc(S(=O)(=O)N2CCOCC2)cc1,3%,2%,-2%,-6%,i,?
Cc1ccc(C(=O)N(Cc2ccco2)Cc2sccc2C)cc1,/,/,/,9%,/,/
CN(Cc1ccccc1)S(=O)(=O)c1ccc(NC(=S)NC(=O)C2CCCCC2)cc1,23µM*,?,1%,7%,?,?
Cc1ccc(C(=O)NNC2=Nc3cccc4cccc2c34)cc1,6%,-4%,-2%,-7%,?,9.2µM*
COc1cccc(OCCOCC(O)CN2CCN(Cc3ccc(Cl)cc3)CC2)c1 (stereo unspecified),?,-3%,0%,-18%,i,i
COc1cc(NC(=O)c2c(C)oc3ncnc(N4CCCCC4)c23)cc(OC)c1,/,/,/,-19%,/,/
Cc1ccc(Cn2nnc3c(=O)n(CC(=O)OCc4ccccc4)cnc32)cc1,3%,-4%,-1%,-20%,i,i
COc1cccc(CNC(=O)Cn2nc(N3CCN(c4ccccc4OC)CC3)ccc2=O)c1,/,/,/,-13%,i,i
Cc1[nH]nc(-c2cccnc2)c1N=NN(C)C,1.6µM*,2.6µM*,-2%,-94%,?,16µM*
CC(=O)Nc1ccc(Nc2cc(C)nc3c(-c4ccccc4)cnn23)cc1,?,10%,0%,-12%,?,16µM*
CCN(CC)CCNC(=O)C1CCN(c2cc(C)nc3c(-c4ccc(Cl)cc4)c(C)nn23)CC1,/,/,/,16%,?,i
Cc1cc(C)nc(NC(=O)/C=C/c2cccs2)c1,-5%,1%,-7%,-36%,i,i
Cc1ccc(/C=C/C(=O)c2cc(Br)ccc2OC(=O)c2ccco2)cc1,16µM*,?,-5%,-7%[11.4 µM],i,?
CCCNC(=O)c1ccccc1NC(=O)c1nsc2ccccc12,/,/,/,8%,i,i
SMILES,MCF10A rerep,SW480 rereplic,PTAP TSG101 blk,RGS4 inhibitor,KB-3-1 tox,KB-V1 cytotox
CCn1c(=O)c2sccc2n2c(CCCC(=O)N3CCN(c4ccc(F)cc4)CC3)nnc12,/,/,/,26%,/,/
O=C(NC1CCCCCCC1)c1cc(COc2ccc3ncccc3c2)on1,1%,11%,0%,6%,2.6µM*,1.8µM*
COc1ccc(-c2nn(-c3ccccc3)cc2/C=C(\CC(=O)O)c2nc3ccccc3s2)cc1OC,18µM*,2%,-7%,-45%,i,i
Cc1ccccc1C(=O)N1CCN(CCc2ccccn2)CC1,/,/,/,-7%,i,i
COC(=O)C1=C(C)N(Cc2ccccc2)C(=NCc2cccc(C(F)(F)F)c2)N[C@H]1c1cccc(F)c1,12µM*,?,-9%,6%,?,?
O=C(N/N=C/c1ccsc1)c1cc(-c2ccncc2)nc2ccccc12,9.2µM*,7.3µM*,-6%,6%,2.6µM*,8.2µM*
COc1ccc(N(C)S(=O)(=O)c2cccc(C(=O)Nc3nc4ccccc4[nH]3)c2)cc1,?,?,1%,9%,?,16µM*
Cc1ccc2ccc(C3C(=O)c4ccccc4C3=O)nc2c1,2%,-3%,-4%,11%,i,i
CCCc1cc(N2CCCC(C(=O)NCc3ccc4c(c3)OCO4)C2)n2ncnc2n1 (stereo unspecified),15%,-5%,-9%,21%,i,i
O=C(C1=C[C@H](c2csc3ccccc23)C[C@H](OCc2ccc(CO)cc2)O1)N1CCN(Cc2ccc3c(c2)OCO3)CC1,23µM*,-10%[9.22 µM],0%,7%,i,i
O=S1(=O)Nc2c(ccc3cccnc23)-c2ccccc21,-6%,-2%,-12%,-29%,18µM*,?
CCCCOc1ccc(C(=O)NCC(=O)NCCOc2ccccc2OC)cc1,9%,0.92µM*,0%,26%,i,i
CCOC(=O)Cn1c(=O)n(CC2CCCO2)c2nc(-c3ccc(CC)cc3)nc(C(N)=O)c21 (stereo unspecified),/,/,/,-38%,i,?
COc1cc(-c2nnc(COc3ccc4ccccc4c3)o2)cc(OC)c1OC,?,-2%,1%,10%,i,23µM*
CCCN(CCC)C(=O)Cn1c(=O)n(-c2ccccc2)c(=O)c2c3c(sc21)CCCC3,/,/,/,-7%,i,i
COc1ccc(Cc2nnc(NC(=O)c3cccc([N+](=O)[O-])c3C)s2)cc1,29%,-9%,-1%,-36%,i,21µM*
COc1cc2ccccc2cc1C(=O)Nc1ccc(Cl)c(-c2nc3ccccc3o2)c1,/,/,/,-14%,i,i
CCOc1cc(/C=N/O)ccc1OCC(=O)Nc1cccc(C)c1,?,5%,2%,-37%,i,13µM*
Cc1c(Cl)c([N+](=O)[O-])nn1CCCC(=O)Nc1cc(Oc2ccccc2)cc([N+](=O)[O-])c1,-1%,-19%,1%,-18%,i,?

# Screening results from PubChem BioAssay.
